The panel holds about 79,000 compounds, 15% with a hit somewhere; the sample as a whole holds those more often. Unmarked numbers belong to inactive results. Active and inactive are the calls of the source. No stated cut-off is given here; in the data, active means growth inhibition above about 70%; inactive means the rest.

The nature of assay [1]: NCI Yeast Anticancer Drug Screen. Data for the rad50 strain (AID 155).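 Further: 0% = growth of vehicle-only cultures of the same strain.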 The settings on record: S. cerevisiae rad50 strain growth inhibition; at 50.0 µM; active compounds read high. An outline of the steps:
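Yeast carrying a defined DNA repair defect were exposed to test compounds, and growth was compared with vehicle-treated controls to give percent inhibition.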

Assay [2] is described as follows: NCI Yeast Anticancer Drug Screen. Data for the mec2-1 strain (AID 157). The following applies: S. cerevisiae mec2-1 strain, at 50.0 µM, active compounds read high. An outline of the steps: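 Growth inhibition is read against vehicle-treated controls after compound exposure of the mec2-1 yeast strain, which is defective in DNA damage repair or cell cycle control.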
Assay [3] is described as follows: NCI Yeast Anticancer Drug Screen. Data for the sgs1 mgt1 strain (AID 161).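 Further: 0% = growth of cultures given vehicle only.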 The following applies: S. cerevisiae sgs1 mgt1 strain, at 50.0 µM, active compounds read high. An outline of the steps:
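Compounds are added to genetically altered yeast, and growth is compared with cultures given vehicle alone to give percent inhibition.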

Assay [4] can be described thus: NCI Yeast Anticancer Drug Screen. Data for the cln2 rad14 strain (AID 165).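 Further: 0% = growth equal to vehicle treated cultures.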 The settings on record: S. cerevisiae cln2 rad14 strain, at 50.0 µM, active compounds read high. An outline of the steps: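 Growth inhibition, relative to vehicle-treated controls, is the read-out. The test organism is a yeast strain with defined genetic alterations, cln2 rad14.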
Assay [5] in a line: NCI Yeast Anticancer Drug Screen. Data for the bub3 strain (AID 167). The settings on record: S. cerevisiae bub3 mutant strain, at 50.0 µM, active compounds read high. An outline of the steps: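 Compounds were applied to a genetically altered yeast strain carrying a cell-cycle control defect. Growth inhibition was scored against vehicle-treated controls.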
Assay [6] can be described thus: NCI Yeast Anticancer Drug Screen. Data for the mlh1 rad18 strain (AID 175). The following applies: S. cerevisiae mlh1 rad18 strain growth inhibition; at 50.0 µM; active compounds read high. An outline of the steps: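 Cells of a genetically altered yeast strain, deficient in DNA damage repair, were treated with compound. Their growth was then compared with that of vehicle-treated cultures to give inhibition.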

Regarding `Cc1nc(N)sc1C`, the growth inhibition in assay [1] is 12.7%; in assay [2], -26.9%; in assay [3] it was 16.6%; in assay [4], 7.7%; in assay [5] it was 25.6%; in assay [6] it was 26.2%.

For the compound `O=C(NCc1ccc2ccc3cccnc3c2n1)c1ccc[n+](Cc2ccccc2)c1`, the growth inhibition in assay [1] is -6.1%; in assay [2], -11.6%; in assay [3], 5.65%; in assay [4], 3.5%; in assay [5] it was 10.1%; in assay [6], 1.75%.

With `CNC(=O)c1nnn(Cc2ccc(OC)cc2)c1Cl`, the growth inhibition was -8.05% in assay [1]; -8.9% in assay [2]; -14.7% in assay [3]; -69% in assay [4]; -1.3% in assay [5]; -8.15% in assay [6].

Take `COC(=O)[C@]1(C)CCC[C@]2(C)c3cc(Br)c(C(C)C)cc3CC[C@H]12`: the growth inhibition is -18.6% in assay [1]; -9.25% in assay [2]; -6.3% in assay [3]; -44.5% in assay [4]; -4.55% in assay [5]; -1.8% in assay [6].

For `CCN(CC)CCOC(=O)C1c2ccccc2Oc2ccccc21`, the growth inhibition in assay [1] was 25.2%; in assay [2] it was -31.5%; in assay [3] it was 9.1%; in assay [4], 13.9%; in assay [5], 21.4%; in assay [6], 15.3%.

Turning to `C/C(=C(/C)c1cc[n+](C)cc1)c1cc[n+](C)cc1`, the growth inhibition was 74.4% (active) in assay [1]; 60.6% in assay [2]; 67% in assay [3]; 44.4% in assay [4]; 56.3% in assay [5]; 68.5% in assay [6].

Regarding `Nc1ccc2c(c1)C(=O)N(OS(=O)(=O)c1ccccc1)C2=O`, the growth inhibition in assay [1] is 55%; in assay [2], 39%; in assay [3] it was 41.2%; in assay [4], 41%; in assay [5], 35%; in assay [6], 47.2%.

With `O=C1/C(=C/c2ccc(Cl)cc2)CCC1CNc1ccc(Cl)cc1` (stereo unspecified), the growth inhibition is 17.1% in assay [1]; 0.25% in assay [2]; -15.6% in assay [3]; -2.8% in assay [4]; -16.2% in assay [5]; -43.1% in assay [6].

On to `C=CCCCCCCCCC(=O)N(CC#N)CC(C)C`, for which the growth inhibition in assay [1] is 79.1% (active); in assay [2], 82% (active); in assay [3], 91.5% (active); in assay [4], 76% (active); in assay [5], 87.2% (active); in assay [6], 91.5% (active).

In the case of `Cc1cn(C2CC(O)C(CO)O2)c(=O)nc1NC1CC1` (stereo unspecified), the growth inhibition was -7% in assay [1]; 3.45% in assay [2]; -1% in assay [3]; -13% in assay [4]; 0.6% in assay [5]; 3.15% in assay [6].

`CCOC(=O)NCC(Cl)(Cl)Cl`: the growth inhibition in assay [1] is -4.6%; in assay [2], 0.25%; in assay [3], -11.1%; in assay [4] it was -51.4%; in assay [5], 6.6%; in assay [6] it was -6.7%.

In the case of `CN1CCCc2cccc(NC(=O)C3CCCNC3=O)c21` (stereo unspecified), the growth inhibition in assay [1] is -15.3%; in assay [2] it was 1.35%; in assay [3], -2.3%; in assay [4], -32.8%; in assay [5] it was 6.55%; in assay [6], 9.75%.

Take `O=c1[nH]nc(Cc2ccc(Cl)cc2)n1CCO`: the growth inhibition is 8.2% in assay [1]; 5.95% in assay [2]; 19.6% in assay [3]; 3.75% in assay [4]; 5.85% in assay [5]; -21.1% in assay [6].

Regarding `CNc1c(F)cc(N=Nc2ccccc2)cc1F`, the growth inhibition in assay [1] was 14.7%; in assay [2], -8.2%; in assay [3], 30%; in assay [4], -20.7%; in assay [5], -4%; in assay [6], 10.1%.

In the case of `CC(=S)NC=C(C(N)=O)C(N)=O`, the growth inhibition in assay [1] is 6.65%; in assay [2] it was 1.05%; in assay [3], 11.7%; in assay [4] it was 16%; in assay [5], -4.2%; in assay [6], -16.5%.

As for `Cc1ccc(NC2=CC(=O)C(=O)c3ccccc32)cc1C`, the growth inhibition in assay [1] was 35%; in assay [2], 13.1%; in assay [3], 19.4%; in assay [4], 11.4%; in assay [5], 34%; in assay [6], 26.5%.

For `CN(C)c1nc(N(C)C)nc(N(C)C=O)n1`, the growth inhibition is -4.9% in assay [1]; -21.9% in assay [2]; -30.7% in assay [3]; -2.85% in assay [4]; -27.6% in assay [5]; -5.55% in assay [6].

With `O=C(O)c1ccccc1Cc1c[nH]c2ccccc12`, the growth inhibition in assay [1] was -37.3%; in assay [2], 4.95%; in assay [3] it was -0.8%; in assay [4], -15.3%; in assay [5], 41.3%; in assay [6], -5.05%.

For `N#CCCN(C1=NN(C(=O)CC(=O)Nc2cccc(Cl)c2)C(c2ccccc2)C1)c1ccccc1Cl` (stereo unspecified), the growth inhibition was 8.2% in assay [1]; -28.8% in assay [2]; -16.1% in assay [3]; 11.5% in assay [4]; -14.9% in assay [5]; -30.9% in assay [6].

In the case of `COC(=O)Cc1ccc2c(c1)Sc1ccc(CC(=O)OC)cc1N2C`, the growth inhibition is -4.75% in assay [1]; -43.8% in assay [2]; -10.1% in assay [3]; -18.2% in assay [4]; 34.7% in assay [5]; -36.3% in assay [6].

Consider `Nc1nc2c(nnn2C2OC(CO)C(O)C2O)c(=O)[nH]1` (stereo unspecified), for which the growth inhibition in assay [1] is -4.6%; in assay [2], 5.65%; in assay [3], -5.3%; in assay [4], -37.5%; in assay [5] it was -16.8%; in assay [6], 9.45%.

The record behind these values is PubChem BioAssay (NCI).
